An excerpt weighted towards active compounds, which were near 3% of everything screened.
Tau fluor counter: Counterscreen qHTS for Inhibitors of Tau Fibril Formation, Fluorescence Polarization; tau K18 P301L Alexa594 fluorescence, heparin fibrillization; Potency, µM (doses to about 57.7 µM), inactives show at the highest dose activity change, negative = decrease; 280,000 compounds, 0.93% hits; AID 1463, 2008; also: potency is read from the fitted curve at half-maximal effect; nearly all actives have a fitted effect of over 55% in size
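Human tau K18 P301L (15 uM unlabeled, 0.24 uM Alexa 594-labeled) in 100 mM sodium acetate pH 7 with 20 uM heparin, 6 hr at 37 C. ThT 30 uM added, 1 hr ambient; Alexa 594 FP and total fluorescence read at 555/632 nm.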
JMJD2E inh: qHTS Assay for Inhibitors of Human Jumonji Domain Containing 2E (JMJD2E); 230,000 compounds, 1.6% hits; AID 2147, 2009; Lysine-specific demethylase 4E (Homo sapiens), B2RXH2; Potency, µM (highest dose often 57.1 µM), inactives show top-dose activity change, negative = inhibition, actives largely listed as inhibitors; JMJD2E catalytic domain, FDH-coupled NADH fluorescence (FDH is formaldehyde dehydrogenase);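 also: potency is read from the fitted curve at half-maximal effect; 0% = wells with enzyme and -100% = buffer wells without enzyme; nearly all actives have a fitted effect of over 50% in size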
Target sequence (B2RXH2 1-337 limits assumed): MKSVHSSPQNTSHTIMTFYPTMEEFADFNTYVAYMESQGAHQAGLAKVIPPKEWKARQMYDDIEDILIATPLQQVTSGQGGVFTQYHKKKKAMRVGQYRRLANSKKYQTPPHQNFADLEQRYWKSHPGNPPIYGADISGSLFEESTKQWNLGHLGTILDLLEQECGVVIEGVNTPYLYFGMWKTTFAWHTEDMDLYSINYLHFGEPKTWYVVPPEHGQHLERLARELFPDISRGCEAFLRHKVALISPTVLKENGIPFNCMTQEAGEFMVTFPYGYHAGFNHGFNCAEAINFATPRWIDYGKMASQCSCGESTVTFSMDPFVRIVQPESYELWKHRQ
Tau fibril FP: qHTS for Inhibitors of Tau Fibril Formation, Fluorescence Polarization | AID 1468, 2008 | Microtubule-associated protein tau (Homo sapiens), P10636 | 280,000 compounds, 0.39% hits | K18 P301L tau heparin fibrillization, Alexa594 FP, 6 h | Potency, µM (titrated, usually from 57.7 µM), inactives show at the top dose activity, negative = inhibition, most hits filed as inhibitors; also: potency is read from the fitted curve at half-maximal effect; nearly all actives have a fitted effect of over 55% in size
Target sequence (P10636 561-689 P618L limits assumed): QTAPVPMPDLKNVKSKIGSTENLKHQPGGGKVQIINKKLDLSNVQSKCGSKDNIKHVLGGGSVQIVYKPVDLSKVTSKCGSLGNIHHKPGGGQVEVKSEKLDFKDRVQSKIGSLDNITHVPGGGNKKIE
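Heparin (20 uM) drove fibril formation of recombinant tau K18 P301L, 15 uM unlabeled with 0.24 uM Alexa 594 label, for 6 hr at 37 C in 100 mM sodium acetate pH 7. Fluorescence polarization (555/632 nm) read 1 hr after 30 uM ThT.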
Tau ThT inhib: qHTS for Inhibitors of Tau Fibril Formation, Thioflavin T Binding; Microtubule-associated protein tau (Homo sapiens), P10636; Potency, µM (titrated, usually from 57.4 µM), without a hit: at the top dose activity, negative = inhibition, actives largely listed as inhibitors; AID 1460, 2008; recombinant tau K18 P301L (four-repeat tau fragment), heparin-induced fibrillization, ThT fluorescence; 270,000 compounds, 2.1% hits; also: potency is read from the fitted curve at half-maximal effect; nearly all actives have a fitted effect of over 55% in size
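Heparin-induced fibrillization of the P301L-mutant K18 repeat-domain fragment of human tau was followed by ThT binding in quantitative high-throughput format.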
Coupling enz: qHTS Assay for Inhibitors of Fructose-1,6-bisphosphate Aldolase from Giardia Lamblia: Coupling assay counterscreen; coupling enzyme system counterscreen, AmpLite Red fluorescence; activity change, negative = inhibition, % at 58.2 µM, hits read low; 290,000 compounds, 0.67% hits; AID 2472, 2010; in the data active = activity change below about -30%
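Counterscreen lacking aldolase: glyceraldehyde-3-phosphate coupling-enzyme reagent preincubated 10 min at RT with compound (at 57.5 uM final), then substrate/coupling system with AmpLite Red added; fluorescence read at 525/598 nm after 20 min RT.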
* = called active by the depositor; ? = inconclusive; · = no result given; [ ] = remark or other dose. Unless noted, calls follow the shape of the dose curve; as a rule, active = well fitted curve in the direction sought with a large enough effect; inconclusive = small, poorly fitted or top-dose-only effect, or another doubt; inactive = no such curve, though single readings can be large; an effect the other way counts as inactive or inconclusive. Unless noted, % is scaled to controls: 0 for no effect and ±100 for the full control effect.

SMILES	Tau fluor counter	JMJD2E inh	Tau fibril FP	Tau ThT inhib	Coupling enz
CCCCCn1c(=N)n(CC(O)COc2cccc(C)c2)c2ccccc21 (stereo unspecified)	-7%	·	-2%	-11%	·
C/C(=N\NC(=O)c1cccc(N/N=C(\C)c2cc(O)ccc2O)c1)c1cc(O)ccc1O	?	25µM*	?	28µM*	-1
CCS(=O)(=O)c1nn2c(N)c(/C=C3/C=CC(=O)C(OC)=C3)c(=O)nc2s1	-24%	-10%	-2%	?	10
CC(C)(C)OC(=O)CNC(=O)c1[nH]cnc1C(=O)Nc1ccc(CNC(=O)OC(C)(C)C)cc1	?	-14%	?	14%	-3
COc1ccc(-n2nc3cc(N)c(Br)cc3n2)cc1	·	·	·	·	-2
COc1ccc(-c2cc(-c3ccccc3)nc(SCC(=O)Nc3nccs3)c2C#N)cc1	-27%	-20%	?	-1%	0
CCOCCCNC(=O)C(c1ccccc1)N(Cc1cccs1)C(=O)c1ccc(NC(C)=O)cc1 (stereo unspecified)	-9%	·	0%	-4%	·
COc1ccnc(CSC(N)=Nc2cccc(C(F)(F)F)c2)c1	?	?	?	18µM*	-3
COc1ccc(C(=O)Nc2nc3n(n2)C(c2ccc(F)cc2)C=C(c2ccc(Cl)cc2)N3)cc1 (stereo unspecified)	-13%	·	-1%	?	·
CC(C)CO/N=C1/C[C@@H](O)[C@@H](O)[C@@H]2[C@@H]3C(=O)N(Cc4ccccc4)C(=O)[C@H]3CC[C@@H]12	1%[11.6 µM]	·	7%[11.6 µM]	-3%[11.5 µM]	2
Cc1cccc(NCCC(=O)c2ccc([N+](=O)[O-])cc2)c1C	8.9µM*[quencher]	-1%	2%	?	1
COc1ccccc1NS(=O)(=O)c1cc([N+](=O)[O-])ccc1N/N=C/c1c(C)[nH]c2ccccc12	6.3µM*[quencher]	-2%	?	3.2µM*	-3
CC1CCn2c(nc3cc(C(=O)NCc4ccc(OC(C)C)cc4)ccc32)C1 (stereo unspecified)	3%	·	-3%	-7%	·
O=C(Nc1cccc(Cl)c1)Nc1ccc2c(c1)OCO2	14µM*[quencher]	8%	16%	?	-5
CC1=NN(C(N)=S)C(=O)C1N=Nc1c(C)cc(C)cc1C (stereo unspecified)	-21%	5%	3%	4.5µM*	3
O=C(Nc1ccc(-c2nc3ccccc3o2)cc1)c1ccc(N2CCOCC2)c([N+](=O)[O-])c1	?	4%	?	2.8µM*	-2
COc1cccc(N=Nc2c(N)[nH][nH]c2=O)c1	-29%	6%	2%	?	-4
COc1ccc(-c2nn(-c3cccc(F)c3)c3c2cnc2cc(OC)c(OC)cc23)cc1	-4%	·	16%	3%	·
Cc1cc(C)nc(N/N=C/C2=C(N3CCOCC3)C(=C/c3ccccc3)/CC2)n1	8%	-6%	2%	6%	5
CC[C@H](C)[C@H](NC(=O)[C@H](CO)NC(=O)[C@H](C)NC(=O)[C@H](C)NC(=O)[C@H](CCC(N)=O)NC(=O)[C@H](CCCCN)NC(=O)[C@H](CCCN=C(N)N)NC(=O)[C@@H](N)CS)C(=O)N[C@@H](CCCCN)C(=O)N[C@H](C(=O)N[C@@H](C)C(=O)N[C@H](C(=O)N[C@@H](CO)C(=O)O)C(C)C)C(C)C	·	·	·	·	1
Cn1c(O)c(N=Nc2ccc(F)cc2)c2ccccc21	-12%	-25%	-6%	13µM*	-4
CCOC(=O)OCC1OC(c2ccccc2)C=CC1Oc1ccc2oc(=O)cc(C)c2c1 (stereo unspecified)	-6%[11.6 µM]	·	-3%[11.6 µM]	-3%[11.5 µM]	5
CCOc1ccccc1N(CC(=O)Nc1ccc(OC)c(Cl)c1)S(=O)(=O)c1ccccc1	?	·	1%	-15%	·
CSCC[C@H](NC(=O)[C@H](Cc1ccccc1)NC(=O)[C@H](Cc1cnc[nH]1)NC(=O)CNC(=O)[C@@H](NC(=O)[C@H](C)NC(=O)[C@H](Cc1c[nH]c2ccccc12)NC(=O)[C@H](CC(C)C)NC(=O)[C@H](CC(N)=O)NC(=O)CN)[C@@H](C)O)C(N)=O	·	·	·	·	-1
COc1ccc(NC(=O)/C(C#N)=C\c2ccc(OCc3ccc(C(=O)O)cc3)c(OC)c2)cc1	-21%	?	-16%	4µM*	8
SMILES	Tau fluor counter	JMJD2E inh	Tau fibril FP	Tau ThT inhib	Coupling enz
COc1cc(NC(=S)N2CCN(CCO)CC2)c(OC)cc1Cl	6%	-2%	-1%	-3%	-2
CC1(C)CC(NC(=O)c2ccccc2)CC(C)(C)N1	·	·	·	·	3
Cc1cccc(NC(=O)c2nc[nH]c2C(=O)N[C@@H](C)C(=O)OCc2ccccc2)c1	?	-20%	14µM*	0%	-1
O=C(c1ccc([N+](=O)[O-])cc1)N1c2ncnn2C2(CCCCC2)[C@@H]2CCCC[C@@H]21	-5%	·	?	3%	·
CCCCc1nc2c(c3c1C[C@H](C)OC3)CN(C(=O)C1CC1)CC2	0%[11.6 µM]	15%[11.4 µM]	6%[11.6 µM]	7%[11.5 µM]	5
COc1ccc(NCc2nnc(SCC(=O)N3CCCc4ccccc43)n2C)cc1	-5%	0%	0%	-2%	-38*
c1ccc(C2=Nn3c(Cn4nnc5ccccc54)nnc3SC2)cc1	-10%	1%	-8%	-4%	-14
CCOC(=O)C1CCCN(C(=O)Cn2sc3nc(C)cc(C)c3c2=O)C1 (stereo unspecified)	-28%	?	25µM*	11µM*	3
Fc1ccc(NC(=S)Nc2cccc3ccccc23)cc1	·	·	·	·	-5
O=C(OC1Cc2c(O)cc(O)cc2OC1c1cc(O)c(O)c(O)c1-c1c(C2Oc3cc(O)cc(O)c3CC2O)cc(O)c(O)c1O)c1cc(O)c(O)c(O)c1 (stereo unspecified)	13µM*[quencher]	8.9µM*	?	18µM*	0
COc1cc(C(=O)O/N=C2\C=CC(=O)C(C)=C2)cc(OC)c1OC	?	2%	-17%	?	-82*
CC1=C(C(=O)Nc2ccccc2)C(c2ccc(C)o2)n2c(s/c(=C\c3ccco3)c2=O)=N1 (stereo unspecified)	?	-29%	?	13µM*	-2
CCOC(=O)c1c(C)c(C)n(Cc2cccc(OC)c2OC)c1C	-27%	1%	?	25µM*	0
Cc1ccc(O)c(NC(=O)c2ccc(Br)c(S(=O)(=O)N3CCCCC3)c2)c1	13µM*[quencher]	·	-3%	-12%	·
C[C@@]12C=Cc3occc3[C@H]1CC[C@@]13C[C@@H](CC[C@H]12)[C@@](O)(CO)C3	·	·	·	·	0
CC1=C(C(=O)OC(C)C)C2(O)C(=O)c3ccccc3C2(O)N1 (stereo unspecified)	-23%	?	?	7.1µM*	-4
Cc1ccc(N2CCN(c3ccc(NCc4nc5ccccc5n4C)cc3)CC2)cc1	?	?	-14%	2.5µM*	-7
Cc1ccc(S(=O)(=O)c2c(N)n(CCCO)c3nc4ccccc4nc23)cc1	-30%	?	?	-13%	0
Cc1cc2c(cc3c(SCc4ccccc4Cl)nnc(C)n32)o1	-17%	·	?	?	·
Cc1ccc(-c2nc(N)sc2-c2ccccc2)cc1C	10µM*[quencher]	5%	3%	?	-10
Cc1ccc(-c2cn(-c3ccc(Cl)cc3)c(S(=O)(=O)CC(=O)Nc3ccccc3)n2)cc1	?	·	?	-11%	·
COc1cccc(Nc2c(Nc3cccc(OC)c3)c(=O)c2=O)c1	·	·	·	·	1
Cc1ccc(NC(=O)CSc2nc3ccc(NC(=O)c4cccs4)cc3s2)c(C)c1	?	·	18µM*	-10%	·
Cc1[nH]c2ccccc2c1C1(O)C(=O)N(C(C)C)c2ccccc21 (stereo unspecified)	-10%	11%	4%	-11%	-26
Oc1ccc(Nc2ccnc3cc(Cl)ccc23)cc1	-24%	-9%	-6%	?	-2
